In ChEMBL document CHEMBL1157539, “Thousands of chemical starting points for antimalarial lead identification” (Nature, 2010):
“And” between values parts separate entries of the source, which are not always exact repeats. Equal values may be shown once.

Tested on: Plasmodium falciparum
Experiment: GSK_TCMDC: Inhibition of Plasmodium falciparum 3D7 in whole red blood cells, using parasite LDH activity as an index of growth. Test compounds present at 2uM
Type: functional

Structure (SMILES) | Inhibition
O=C(c1cc(C(=O)NCc2ccc(Cl)cc2)c(=O)n(Cc2ccc(Cl)cc2)c1)c1cc(F)ccc1O | 93%
C/C=C1\CN2CC[C@H]1C[C@H]2[C@H](O)c1ccnc2ccc(O)cc12 | 98%
CC(=O)N(Cc1ccc(-c2ccc(CNCCc3ccccc3)cc2)cc1)C1CCN(Cc2ccccc2)CC1.O=C(O)C(F)(F)F | 95%
CCCCCc1cc(O)c2c(c1)OC(C)(C)c1ccncc1-2.Cl | 99%
O=C(/C=C/c1ccc(C(F)(F)F)cc1)NC1CCC(CN2CCC(c3c[nH]c4ccccc34)CC2)CC1 (stereo not drawn) | 100% and 98%
CCC1(C)CC(CCNCc2ccccc2O)(c2ccc(C)cc2)CCO1 (stereo not drawn) | 97%
CN(c1ccc(NC(=O)CCOc2ccccc2)cc1)C1CCN(Cc2cccc(O)c2)CC1.O=C(O)C(F)(F)F | 89%
Cc1[nH]c2cc(Cl)ccc2c1C1=CCN(CCN2CCOc3c(Br)cccc3C2=O)CC1.Cl | 90%
CCCCCCCn1c(=O)c(C(=O)Nc2c(C)cccc2C)c(O)c2ccccc21 | 90%
COc1cccc(C=CC(=O)NC2CCC(CN3CCC(c4c[nH]c5ccccc45)CC3)CC2)c1OC (stereo not drawn) | 100%
O=C(/C=C/c1ccccc1O)NC1CCC(CN2CCC(c3c[nH]c4ccccc34)CC2)CC1 (stereo not drawn) | 100%
O=C(C=Cc1ccccc1O)N1CCC(CN2CCC(c3c[nH]c4ccccc34)CC2)CC1 | 98%
CC(C)CN1CCC(N(C)c2cc(NC(=O)c3cccc(F)c3)ccn2)CC1.O=C(O)C(F)(F)F | 97%
Cc1ccc(CC(C)NCC(O)c2cccc(C(F)(F)F)c2)cc1.Cl (stereo not drawn) | 99%
Cl.Cl.c1ccc2c(NCCCCCCNc3c4ccccc4nc4ccccc34)c3ccccc3nc2c1 | 99%
Cc1ccc2c(C3=CCN(CCCCC4(C)C(=O)Nc5c(F)cccc54)CC3)c(C)[nH]c2c1 (stereo not drawn) | 95%
O=P(O)(O)Oc1c(Br)cc(Br)cc1-c1cc(Br)cc(Br)c1O [BROMOFENOFOS] | 97%
C=C[C@H]1CN2CC[C@H]1C[C@H]2[C@H](O)c1ccnc2ccccc12 [CINCHONIDINE] | 100%
CC[C@H]1CN2CC[C@H]1C[C@H]2[C@H](O)c1cc(-c2ccc(SC)cc2)nc2ccc(OC)cc12.Cl | 98%

Structure (SMILES) | Inhibition
Cl.O=C(CNC1CCCCC1)c1ccc(O)c(O)c1 | 100%
COc1cccc(C(=O)C2CC2CN2CC=C(c3c[nH]c4ccc(OC)nc34)CC2)c1 (stereo not drawn) | 94%
CCOc1ccc2nccc([C@@H](O)[C@@H]3C[C@@H]4CCN3C[C@@H]4CC)c2c1 [ETHYLHYDROCUPREINE] | 99%
Cc1cc(N(C)C2CCN(C)CC2)nc(Nc2ccc(Cl)cc2)n1 | 98%
Cc1ccc(CC(C)NC[C@H](O)c2cccc(Cl)c2)cc1.Cl (stereo partly drawn) | 96%
O=c1n[n+](C2CCCCC2)[n-]o1 | 91%
CSc1nccc(-c2ccc(S(=O)(=O)NC3CCC(CN4CCC(c5c[nH]c6ccccc56)CC4)CC3)s2)n1 (stereo not drawn) | 100%
C/C=C1\CN2CC[C@H]1C[C@H]2[C@H](O)c1ccnc2ccc(OC)cc12 | 100%
CC(=O)Nc1ccc(CN2CCC(N(C)c3cc(NC(=O)c4cccs4)ccn3)CC2)cc1.O=C(O)C(F)(F)F | 100%
CN(Cc1ccccc1)C1CCN(CCc2c[nH]c3ccc(F)cc23)CC1.O=C(O)C(F)(F)F | 100%
O=C(/C=C/c1ccc(Cl)c(Cl)c1)NCc1ccc(CN2CCC(c3c[nH]c4ccccc34)CC2)cc1 | 100%
CCCCCC(C)C(C)c1cc(O)c2c3c(c(=O)oc2c1)CN(Cc1ccccc1)CC3.Cl (stereo not drawn) | 99%
O=C(Nc1ccccc1Cl)NC1CCC(CN2CCC(c3c[nH]c4ccccc34)CC2)CC1 (stereo not drawn) | 100% and 98%
Cc1ccc(/C=C/C(=O)NC2CCC(CN3CCC(c4c[nH]c5ccccc45)CC3)CC2)cc1 (stereo not drawn) | 100%
COc1ccc(CC(C)NCC(O)c2cccc(C(F)(F)F)c2)cc1 (stereo not drawn) | 98%
CCCc1cc([C@@H](O)[C@@H]2C[C@@H]3CCN2C[C@@H]3CC)c2ccccc2n1 | 100%
CC[C@H]1CN2CC[C@H]1C[C@H]2[C@H](O)c1cc(-c2ccccc2C(F)(F)F)nc2ccc(OC)cc12.Cl | 98%
COc1ccc(OC)c(CNCC(O)c2cc(C(F)(F)F)cc(C(F)(F)F)c2)c1 (stereo not drawn) | 92%
COC(=O)c1ccc(CC(C)NCC(O)c2cccc3ccccc23)cc1 (stereo not drawn) | 96%
